{
  "source": "PubChem BioAssay",
  "note": "Measured potencies and affinities stand elsewhere. Inconclusive results are not listed. Activity calls are given as the source filed them. The rule behind the calls is not given here.",
  "data": [
    {"experiment": "IGROV1 ovarian cancer cell cytotoxicity, dose response, PAX8 inhibitor project, plate reader, dry powder samples (AID 743043);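 note: more negative means fewer viable cells or more cytotoxicity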", "details": "series mostly up to 35 µM", "values": [
      {"compound": "C[C@@H]1CCCCO[C@@H](CN(C)Cc2ccc(C(F)(F)F)cc2)[C@H](C)CN([C@@H](C)CO)C(=O)c2cc(NS(=O)(=O)c3ccc(Cl)cc3)ccc2O1", "outcome": "inactive"},
      {"compound": "COc1ccc2c3c([nH]c2c1)[C@@H](CO)N(C(=O)Nc1cccc(F)c1)CC31CCN(S(=O)(=O)c2cccc(C)c2)CC1", "outcome": "inactive"},
      {"compound": "O=C(CN1C(=O)c2ccccc2S1(=O)=O)c1ccc(Cl)cc1Cl", "outcome": "inactive"},
      {"compound": "COc1ccc(C#Cc2ccc([C@H]3[C@@H](CO)N4CCCCN(C(=O)Nc5ccccc5)C[C@H]34)cc2)cc1", "outcome": "inactive"},
      {"compound": "C[C@H]1CCCCO[C@@H](CN(C)Cc2ccncc2)[C@@H](C)CN([C@@H](C)CO)C(=O)c2cc(NC(=O)Nc3ccc(C(F)(F)F)cc3)ccc2O1", "outcome": "inactive"},
      {"compound": "C[C@@H]1CN([C@H](C)CO)C(=O)c2cc(NC(=O)Cc3ccccc3)ccc2O[C@@H](C)CCCCO[C@H]1CN(C)Cc1ccc(C(F)(F)F)cc1", "outcome": "inactive"},
      {"compound": "O=C(C1CCC1)N1CCCCN2[C@H](CO)[C@H](c3ccc(-c4cccc(F)c4)cc3)[C@H]2C1", "outcome": "inactive"},
      {"compound": "C[C@H]1CCCCO[C@H](CN(C)C(=O)Nc2ccc(C(F)(F)F)cc2)[C@@H](C)CN([C@@H](C)CO)C(=O)c2cc(NS(=O)(=O)c3cccs3)ccc2O1", "outcome": "inactive"},
      {"compound": "C[C@@H]1CN([C@@H](C)CO)C(=O)c2cc(N(C)C)ccc2O[C@@H](C)CCCCO[C@H]1CN(C)S(=O)(=O)c1ccc(F)cc1", "outcome": "inactive"},
      {"compound": "C[C@H](CO)N1C[C@H](C)[C@@H](CN(C)S(=O)(=O)c2ccc(Cl)cc2)OCCCC[C@H](C)Oc2ccc(NS(=O)(=O)c3ccc(F)cc3)cc2C1=O", "outcome": "inactive"},
      {"compound": "COc1ccccc1NC(=O)N1CCCCN2[C@H](C1)[C@@H](c1ccc(-c3cccc(C#N)c3)cc1)[C@@H]2CO", "outcome": "inactive"},
      {"compound": "COc1ccc(NC(=O)Nc2ccc3c(c2)C(=O)N([C@@H](C)CO)C[C@@H](C)[C@@H](CN(C)Cc2ccc(C(F)(F)F)cc2)O3)cc1", "outcome": "inactive"},
      {"compound": "COc1ccc(S(=O)(=O)Nc2ccc3c(c2)C(=O)N([C@H](C)CO)C[C@H](C)[C@H](CN(C)S(=O)(=O)c2ccc(F)cc2)OCCCC[C@H](C)O3)cc1", "outcome": "inactive"},
      {"compound": "COc1cccc(-c2ccc3c(c2)[C@@H]2[C@@H](CCN2S(=O)(=O)c2ccccc2C)[C@H](CO)N3C)c1", "outcome": "inactive"},
      {"compound": "C[C@H]1CCCCO[C@H](CN(C)Cc2ccc(C(F)(F)F)cc2)[C@@H](C)CN([C@@H](C)CO)C(=O)c2cc(NC(=O)Nc3ccc(F)cc3)ccc2O1", "outcome": "inactive"},
      {"compound": "C[C@H]1CN([C@@H](C)CO)S(=O)(=O)c2ccc(C#Cc3ccccc3F)cc2O[C@H]1CN(C)C(=O)c1ccc2c(c1)OCO2", "outcome": "inactive"},
      {"compound": "C[C@@H]1CCCCO[C@@H](CN(C)Cc2ccncc2)[C@H](C)CN([C@@H](C)CO)C(=O)c2cc(NC(=O)Nc3ccc(C(F)(F)F)cc3)ccc2O1", "outcome": "inactive"},
      {"compound": "C[C@@H]1CCCCO[C@H](CN(C)C(=O)c2ccccc2)[C@H](C)CN([C@@H](C)CO)C(=O)c2cc(NC(=O)Nc3ccc(C(F)(F)F)cc3)ccc2O1", "outcome": "inactive"},
      {"compound": "C[C@@H]1CCCCO[C@H](CN(C)C(=O)Cc2ccccc2)[C@@H](C)CN([C@@H](C)CO)C(=O)c2cc(NS(=O)(=O)c3ccc(Cl)cc3)ccc2O1", "outcome": "inactive"},
      {"compound": "C[C@@H]1CCCCO[C@H](CN(C)Cc2ccncc2)[C@H](C)CN([C@H](C)CO)C(=O)c2cc(NC(=O)Nc3ccc(C(F)(F)F)cc3)ccc2O1", "outcome": "inactive"},
      {"compound": "O=S(=O)(c1ccccc1F)N1CC[C@@H]2[C@H](CO)Nc3ccc(C4=CCCCC4)cc3[C@@H]21", "outcome": "inactive"}
    ]}
  ]
}
